According to PubChem BioAssay (NCI):
Several values for one entry are separate records, joined by “and”; a condition that tells them apart may be missing. Equal values may be shown once. This is part of a sample that, as a whole, favours compounds with a hit. Of some 83,000 tested, about 20% had one in any assay.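 Growth was measured after 48 h exposure to one concentration of compound in 96-well plates. Values under 10 count as active.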 Activity calls are given as the source filed them. Where a SMILES comes first, the peptide text is derived from it. [ ]: non-standard residue; d: D form. ξ: configuration not given here. ξV = CC(C)C(N)C(=O)O

Assays:
Assay in all cases: NCI-60 one-dose screen, 48 h (100 = growth as untreated, 0 = no growth, -100 = all killed)
SR leukemia = conditions: 10 µM unless noted
RPMI-8226 leukemia = conditions: 10 µM
OVCAR-8 ovarian = conditions: 10 µM
OVCAR-5 ovarian = conditions: 10 µM
OVCAR-4 ovarian = conditions: 10 µM
SK-OV-3 ovarian = conditions: 10 µM
IGROV1 ovarian = conditions: 10 µM
OVCAR-3 ovarian = conditions: 10 µM
HS 578T breast = conditions: 10 µM
NCI/ADR-RES ovarian = conditions: 10 µM
T-47D breast = conditions: 10 µM
BT-549 breast = conditions: 10 µM
MDA-MB-435 melanoma = conditions: 10 µM
SW-620 colon = conditions: 10 µM
MCF7 breast = tested on: MCF7 breast
HCT-116 colon = conditions: 10 µM
HCC-2998 colon = conditions: 10 µM
KM12 colon = conditions: 10 µM

Measured: growth

NNc1ccc2ccccc2c1
inactive: SR leukemia 82.3% and 94.9% | RPMI-8226 leukemia 92.8% and 97.2% | OVCAR-8 ovarian 97.8% and 96.2% | OVCAR-5 ovarian 92.3% and 93% | OVCAR-4 ovarian 89.9% and 88.2% | SK-OV-3 ovarian 76.3% and 91.1% | IGROV1 ovarian 83% and 103% | OVCAR-3 ovarian 92.1% and 99.6% | HS 578T breast 96.1% and 98.9% | NCI/ADR-RES ovarian 97.1% and 101% | T-47D breast 70.2% and 98.5% | BT-549 breast 96.4% | MDA-MB-435 melanoma 98.8% and 103% | SW-620 colon 96.1% | MCF7 breast; 10 µM 74.8% and 80.2% | HCT-116 colon 102% and 90.2% | HCC-2998 colon 98%

CC(=O)Nc1cc(C)ccc1C
inactive: SR leukemia 98.8% | RPMI-8226 leukemia 117% | OVCAR-8 ovarian 104% | OVCAR-5 ovarian 102% | OVCAR-4 ovarian 104% | SK-OV-3 ovarian 102% | IGROV1 ovarian 108% | OVCAR-3 ovarian 102% | HS 578T breast 90.4% | NCI/ADR-RES ovarian 103% | T-47D breast 107% | BT-549 breast 112% | MDA-MB-435 melanoma 102% | SW-620 colon 96.4% | MCF7 breast; 10 µM 105% | HCT-116 colon 96.9% | HCC-2998 colon 100%

NC1=C(Cl)C(=O)c2ccccc2C1=O
active: MDA-MB-435 melanoma -87.5%
inactive: SR leukemia 46.4% | RPMI-8226 leukemia 55.7% | OVCAR-8 ovarian 74.4% | OVCAR-5 ovarian 111% | OVCAR-4 ovarian 72.3% | SK-OV-3 ovarian 108% | IGROV1 ovarian 67.7% | OVCAR-3 ovarian 12.3% | HS 578T breast 14.5% | NCI/ADR-RES ovarian 80.4% | T-47D breast 86.8% | BT-549 breast 82.7% | SW-620 colon 86.8% | MCF7 breast; 10 µM 48.3% | HCT-116 colon 54.4% | HCC-2998 colon 101%

CCN(CC)c1ccc(NC(C(=O)c2ccccc2)c2ccccc2)cc1 (stereo not given)
inactive: SR leukemia 14.3% | OVCAR-5 ovarian 60.9% | OVCAR-4 ovarian 65.2% | SK-OV-3 ovarian 109% | IGROV1 ovarian 59.4% | HS 578T breast 46.1% | NCI/ADR-RES ovarian 25.4% | MCF7 breast; 10 µM 11.1% | HCC-2998 colon 65.1%
active: RPMI-8226 leukemia 8.53% | OVCAR-8 ovarian 9.32% | OVCAR-3 ovarian -4.87% | T-47D breast 8.44% | BT-549 breast 2.75% | MDA-MB-435 melanoma 3.95% | SW-620 colon 6.54% | HCT-116 colon -19.6%

Clc1ccc(/C=C/c2ccccn2)c(Cl)c1
inactive: SR leukemia 80.8% | RPMI-8226 leukemia 102% | OVCAR-8 ovarian 101% | OVCAR-5 ovarian 106% | OVCAR-4 ovarian 71.2% | SK-OV-3 ovarian 103% | IGROV1 ovarian 69.6% | OVCAR-3 ovarian 90.4% | HS 578T breast 86.3% | NCI/ADR-RES ovarian 109% | T-47D breast 47.5% | BT-549 breast 88.4% | MDA-MB-435 melanoma 104% | SW-620 colon 86% | HCT-116 colon 77.7% | HCC-2998 colon 77.9%
active: MCF7 breast; 10 µM 7.59%

CC(C)C(NC(=O)CN)C(=O)O (stereo not given) (H-Gly-[ξV]-OH)
inactive: SR leukemia 57% | RPMI-8226 leukemia 109% and 107% | OVCAR-8 ovarian 101% and 110% | OVCAR-5 ovarian 103% and 99.9% | OVCAR-4 ovarian 105% and 102% | SK-OV-3 ovarian 106% and 101% | IGROV1 ovarian 109% and 108% | OVCAR-3 ovarian 112% | HS 578T breast 111% and 91.9% | NCI/ADR-RES ovarian 105% and 111% | T-47D breast 102% | BT-549 breast 83.4% and 116% | MDA-MB-435 melanoma 104% and 101% | SW-620 colon 117% and 101% | MCF7 breast; 10 µM 106% and 101% | HCT-116 colon 96.9% and 107% | HCC-2998 colon 103% and 106%

CO[C@H](C(=O)[C@@H](O)[C@@H](C)O)[C@@H]1Cc2cc3cc(OC4CC(OC5CC(O)C(O)C(C)O5)C(O)C(C)O4)c(C)c(O)c3c(O)c2C(=O)[C@H]1OC1CC(OC2CC(OC3CC(C)(O)C(O)C(C)O3)C(O)C(C)O2)C(O)C(C)O1 (stereo not given in full)
active: RPMI-8226 leukemia -14.5% | OVCAR-5 ovarian -54.9% | OVCAR-4 ovarian 8.23% | IGROV1 ovarian -21% | OVCAR-3 ovarian 3.02% | T-47D breast 7.17% | BT-549 breast -19.9% | MDA-MB-435 melanoma -62.9% | SW-620 colon -25.1% | MCF7 breast; 10 µM -3.56% | HCT-116 colon 5.29%
inactive: SR leukemia 10.5% | SK-OV-3 ovarian 35.3% | NCI/ADR-RES ovarian 44.4%

CC(C)C1=C(O)C2=C(C(=O)C1=O)C1(C)CCCC(C)(C)C1CC2O (stereo not given)
active: MCF7 breast; 100 µM -23.1% and -78.3%

CCCCCC(C)c1ccc(O)c(C)c1 (stereo not given)
inactive: SR leukemia 94.3% | OVCAR-8 ovarian 102% | OVCAR-5 ovarian 102% | OVCAR-4 ovarian 95.5% | SK-OV-3 ovarian 106% | IGROV1 ovarian 117% | OVCAR-3 ovarian 105% | HS 578T breast 105% | NCI/ADR-RES ovarian 102% | T-47D breast 101% | BT-549 breast 99.7% | MDA-MB-435 melanoma 105% | SW-620 colon 105% | MCF7 breast; 10 µM 92% | HCT-116 colon 95.8% | HCC-2998 colon 103% | KM12 colon 106%

O=C(/C=C/c1cccnc1)c1ccccc1
inactive: SR leukemia 14.5% | RPMI-8226 leukemia 54.1% | OVCAR-8 ovarian 83.8% | OVCAR-5 ovarian 91.3% | OVCAR-4 ovarian 91.7% | SK-OV-3 ovarian 103% | IGROV1 ovarian 96.5% | OVCAR-3 ovarian 85.8% | NCI/ADR-RES ovarian 86% | T-47D breast 86.5% | BT-549 breast 103% | MDA-MB-435 melanoma 80.2% | SW-620 colon 23% | MCF7 breast; 10 µM 26.1% | HCT-116 colon 21.1% | HCC-2998 colon 86%

COC(=O)C1C(O)C(C)C(O)C(C)C=C(C)C2=C3C(=C(C)C(=O)c4c(O)c(c(C)c(OC(C)=O)c43)NC(=O)C(C)=C/C=C\C(C)C(O)C(C)C1O)OCO2 (stereo not given)
inactive: SR leukemia 138% | RPMI-8226 leukemia 118% | OVCAR-8 ovarian 114% | OVCAR-5 ovarian 104% | OVCAR-4 ovarian 108% | SK-OV-3 ovarian 116% | IGROV1 ovarian 163% | OVCAR-3 ovarian 113% | HS 578T breast 116% | NCI/ADR-RES ovarian 121% | T-47D breast 117% | MDA-MB-435 melanoma 130% | SW-620 colon 103% | MCF7 breast; 10 µM 103% | HCT-116 colon 96% | HCC-2998 colon 145%

NC(=O)SCC(=O)NNc1ccccc1
inactive: SR leukemia 111% | RPMI-8226 leukemia 105% | OVCAR-8 ovarian 93.8% | OVCAR-4 ovarian 104% | SK-OV-3 ovarian 100% | IGROV1 ovarian 103% | OVCAR-3 ovarian 107% | HS 578T breast 100% | NCI/ADR-RES ovarian 95.5% | T-47D breast 73.5% | BT-549 breast 113% | MDA-MB-435 melanoma 101% | SW-620 colon 87.5% | MCF7 breast; 10 µM 94.2% | HCT-116 colon 94.6% | HCC-2998 colon 103%

CCN1/C(=C/C=C/C=C/c2sc3ccccc3[n+]2CC)Sc2ccccc21
active: RPMI-8226 leukemia -21.4% | OVCAR-8 ovarian -65.6% | OVCAR-5 ovarian 7.61% | OVCAR-4 ovarian -42% | SK-OV-3 ovarian -73.1% | IGROV1 ovarian -62.9% | OVCAR-3 ovarian -64.1% | T-47D breast -32.2% | BT-549 breast -42.3% | MDA-MB-435 melanoma -76.9% | SW-620 colon -31.1% | MCF7 breast; 10 µM -44.2% | HCT-116 colon -25.9% | HCC-2998 colon -88.5% | KM12 colon -88.3%
inactive: HS 578T breast 26.2% | NCI/ADR-RES ovarian 55.9%

N=S(c1ccccc1[N+](=O)[O-])c1ccccc1[N+](=O)[O-]
inactive: RPMI-8226 leukemia 72.8% | OVCAR-8 ovarian 96.8% | OVCAR-5 ovarian 69.6% | OVCAR-4 ovarian 38.4% | SK-OV-3 ovarian 87.2% | IGROV1 ovarian 53.9% | HS 578T breast 96.7% | NCI/ADR-RES ovarian 90.4% | BT-549 breast 84.7% | MDA-MB-435 melanoma 62.1% | SW-620 colon 17.9% | HCC-2998 colon 90.4%
active: OVCAR-3 ovarian -58.8% | T-47D breast -2.34% | MCF7 breast; 10 µM -53.7% | HCT-116 colon 5.85%
